# Assay results as given in the supplement of paper PMC4206467.
# System: Perkinsus marinus PRA240
# Assay: ATP content (proliferation) relative to DMSO control; higher = more parasite growth (less inhibition)
# Settings: 20 µM; 4 days
# Experimental: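 Perkinsus marinus PRA240 trophozoites (2-5x10^6 cells/ml, 100 µl, 96-well) were exposed once to MMV Malaria Box compounds at 20 µM (0.1% DMSO) in triplicate. ATP content (ATPlite bioluminescence) was read at day 4 post-exposure and normalised to DMSO + cells control wells (100% activity). Compounds were identified by joining plate and well to the Malaria Box list.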
row,SMILES,ATP content [%]
1,Cc1[nH]c(-c2ccc(F)cc2)cc1C(=O)NC1CCN(Cc2ccccc2)CC1,108
2,CCCCc1c(C)nc2c(OC)cccc2c1O,37.3
3,Cn1c(=O)c2cc(C(=O)NCCCN3CCCCCC3)sc2c2ccccc21,86.3
4,CCn1c2c(c(=N)c3c1CCC3)CCCC2,96.7
5,Cc1ccc(C)c(-c2csc(Nc3ccc(C)c(C)c3)n2)c1,93.6
6,COc1ccc(C(=O)Nc2ccc(Cl)cc2C(=O)Nc2ccncc2)cc1,106
7,CCN(CC)CCNc1ncnc2c1[nH]c1ccc(Br)cc12,141
8,O=C(Nc1cccc(C(F)(F)F)c1)c1cc(Cl)ccc1O,2.99
9,Cc1cc(C)c2nc(N3CCC(C(=O)NCCCN4CCC(N5CCCCC5)CC4)CC3)sc2c1,135
10,CCN(CC)CCNc1ccnc2cc3ccccc3cc12,107
11,Cc1ccc(NC(=O)Nc2cccc(Cl)c2)cc1F,85
12,COc1ccc2nc(C)cc(Nc3ccc(Cl)cc3)c2c1,103
13,Cc1ccc(Cn2c(N3CCC(C(=O)NCc4cccs4)CC3)nc3ccccc32)cc1,106
14,COc1cccc(C(=O)NC(c2ccc(C)cc2)c2cc(Cl)c3cccnc3c2O)c1 (configuration not stated),39.5
15,CC(Oc1ccc(NC(=O)c2cccs2)cc1)C(=O)c1ccc(Cl)cc1 (configuration not stated),55.4
16,CC1CC2=C(CC1CNCCCN(C)C)C(C)(C)CCC2 (configuration not stated),119
17,CCCCc1c(CCC)c(=N)c2ccccc2n1C,95.4
18,COc1ccccc1C(=O)ON=C(N)Cc1cccc2ccccc12,148
19,CC1CCN(Cc2c(O)ccc3cc(-c4nc5ccccc5s4)c(=O)oc23)CC1,124

row,SMILES,ATP content [%]
1,Cc1ccc(OCCCCCCNCCO)c(C)c1,164
2,CCOc1ccc(-n2cc(-c3ccccc3)c3c(SCc4cc(C)ccc4C)ncnc32)cc1,171
3,CCOc1cccc(C(=O)Nc2ccc(-c3nc4ccccc4[nH]3)cc2)c1,143
4,Cc1ccccc1OCCSc1nc2ccc(NC(=O)c3ccccc3)cc2s1,50.6
5,CCOc1ccccc1CNC(=O)C1c2ccccc2C(=O)N(CC(C)C)C1c1cccs1 (configuration not stated),78.8
6,COc1cccc(C2(C)Nc3ccccc3-c3nc4ccccc4n32)c1 (configuration not stated),144
7,Cc1cccc(-n2ncc3c(=O)[nH]c(-n4nc(C)cc4NC(=O)c4cc5ccccc5o4)nc32)c1,19
8,CCCCCCc1cc2cc(-c3nc4ccccc4[nH]3)c(=Nc3ccccc3C)oc2cc1O,121
9,O=C(CCc1ccccc1)c1ccccc1OCC(O)CN1CCCCC1 (configuration not stated),62.3
10,CN1CCN(c2nc(Nc3ccc(O)cc3)nc3ccccc23)CC1,114
11,O=C(Nc1ccc(C23CC4CC(CC(c5ccccc5)(C4)C2)C3)cc1)c1cccs1,68.7
12,CN1C=C(c2ccc3ccccc3n2)C(c2c[nH]c3ccccc23)c2ccccc21 (configuration not stated),108
13,COc1cc2cc(C(=O)Nc3ccccc3)c(N)nc2cc1OC,44.3
14,COc1ccc(CCn2c(=N)c(C(=O)NCc3cccnc3)cc3c(=O)n4cccc(C)c4nc32)cc1,140
15,CC(C)CCNCC(O)Cn1c2ccccc2c2ccccc21 (configuration not stated),140
16,CC1(c2ccccc2)Nc2ccccc2-c2nc3ccccc3n21 (configuration not stated),109
17,CC(C)CNC(=O)c1c(N)n(CCc2ccccc2F)c2nc3ccccc3nc12,90.4
18,OCCNc1nc(Nc2ccc(Cl)c(Cl)c2)nc2ccccc12,28.8
